DUSP3 inh: VHR1 phosphatase inhibitors, primary screen, biochemical, absorbance, uHTS | Dual specificity protein phosphatase 3 (Homo sapiens), P51452 | AID 1654, 2009 | recombinant VHR phosphatase, pNPP absorbance | actives 0.52% (n = 290,000) | inhibition, % at 13.3 µM; in the data active = inhibition above about 50%
Target sequence (P51452 whole entry, looked up): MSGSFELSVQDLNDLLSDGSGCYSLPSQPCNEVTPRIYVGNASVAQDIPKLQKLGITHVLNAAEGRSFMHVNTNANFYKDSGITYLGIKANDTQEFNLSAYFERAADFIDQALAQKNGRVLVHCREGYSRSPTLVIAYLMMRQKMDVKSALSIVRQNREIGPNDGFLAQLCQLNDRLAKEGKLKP
GDH-TPI inh: GDH-TPI coupling enzyme inhibitors, primary screen, artefact control for M. tuberculosis FBA inhibitor project, biochemical, absorbance, full deck. inhibition, % at 4.8 µM. actives 1.2% (n = 360,000). GDH-TPI coupled enzyme counterscreen, NADH absorbance; in the data active = inhibition above about 30%;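 note: 0% = DMSO wells and 100% = wells lacking the enzyme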
Mtb betalactam: beta-lactam sensitization of Mtb H37Rv, H37Rv. actives 0.27% (n = 330,000). AID 434955, 2010. inhibition, % at 25 µM. M. tuberculosis H37Rv growth with meropenem, percent inhibition; call rule not given here;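 note: growth measured after seven days incubation then overnight dye step; 0% = bacteria only wells and 100% = bacteria with antibiotic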
Mtb hypoxia inh: PubChem AID 1159583; M. tuberculosis hypoxia-regulated fluorescent reporter, fluorescence; fluorescence inhibition, % (test concentration not listed); actives 0.1% (n = 300,000); in the data active = fluorescence inhibition mostly above about 23%, no sharp cut-off; inactive = mostly below about 17%
Mtb FBA inh: Mtb FBA enzyme inhibitors, primary screen, biochemical, fluorescence, strain H37Rv; inhibition, % at 1 µM; actives 2.3% (n = 360,000); purified M. tuberculosis FBA, fluorescence read-out; Fructose-bisphosphate aldolase (Mycobacterium tuberculosis (strain ATCC 25618 / H37Rv)), …; in the data active = inhibition above about 27%;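 note: 0% = vehicle and 100% = reference inhibitor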
Target sequence (P9WQA3 whole entry, looked up): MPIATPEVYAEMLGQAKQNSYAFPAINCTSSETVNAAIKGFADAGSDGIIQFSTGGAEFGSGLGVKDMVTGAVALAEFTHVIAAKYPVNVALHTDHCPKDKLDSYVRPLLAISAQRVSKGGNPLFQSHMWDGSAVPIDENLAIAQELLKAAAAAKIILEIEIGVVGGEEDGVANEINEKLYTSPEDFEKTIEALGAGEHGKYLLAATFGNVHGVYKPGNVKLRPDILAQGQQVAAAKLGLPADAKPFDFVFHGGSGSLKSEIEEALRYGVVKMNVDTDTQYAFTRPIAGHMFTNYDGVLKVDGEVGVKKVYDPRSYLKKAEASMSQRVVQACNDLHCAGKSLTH
* = called active by the depositor; / = not tested or not shown; + = active, no number. Hits are enriched below; roughly 3.6% of the tested compounds scored in any of these assays.

SMILES	DUSP3 inh	GDH-TPI inh	Mtb betalactam	Mtb hypoxia inh	Mtb FBA inh
CC(C)CC(CC#N)N1CCN(CCc2ccccc2)CCC1=O (configuration not stated)	/	/	/	4	/
Nc1c(C(=O)OC2CCCCC2)c2nc3ccccc3nc2n1CC1CCCO1 (configuration not stated)	4	18	17	0	149*
Cc1cc2oc(=O)cc(CN3CCN(C/C=C/c4ccccc4)CC3)c2cc1O	14	35*	92	/	-2
COc1ccccc1OC(C)C(=O)Nc1ccc2c(c1)OCCO2 (configuration not stated)	56*	0	-2	-1	-1
FC(F)(F)c1ccc(C2C3CN(Cc4ccc(-c5ccccc5)cc4)C(c4ccccc4)C34CC2(c2cccnc2)C4)cc1 (configuration not stated)	/	/	/	-3	/
COc1ccccc1CNC(=O)c1ccc2nc3[nH]c4ccccc4c3nc2c1	48	40*	10	-1	0
CC(=NNc1nc(C(=O)O)cs1)c1ccccc1	/	/	/	7	/
CCCNC(=O)c1c(C)cc(=O)oc1C	-11	47*	0	6	1
COc1ccc2[nH]c3c(=O)n(CCCN4CCOCC4)cnc3c2c1	13	22	0	5	157*
C(=NNc1nc(N2CCCCC2)nc(N2CCCCC2)n1)c1c[nH]c2ccccc12	/	/	/	3	/
CC(=NNC(=O)c1cc(C(C)C)[nH]n1)c1ccco1	/	/	/	-1	/
CCOc1ccccc1C1C2=C(COC2=O)Nc2cc3c(cc21)OCO3 (configuration not stated)	9	2	1	8	11
O=C(/C=C/c1ccco1)Nc1cccc(C(=O)Nc2ccccc2C(=O)O)c1	-13	15	0	3	-3
CCOc1c2ccc(C(=O)NCc3ccccc3OC)cc2nn1CC	30	-1	12	2	47*
Cc1ccc(CC(=O)Nc2nccs2)cc1C	58*	2	10	-8	7
CCCCc1cc(=O)oc2cc(C)cc(OCC(=O)Nc3cccnc3)c12	12	11	-2	-1	19
COc1ccc(OC)c(CCNC(=O)c2ccc3c(c2)N(Cc2ccccc2)CCS3)c1	25	8	1	-1	8
CNc1ccc(Cl)cc1C(N)=O	2	9	-7	6	113*
CN(C)Cc1c(O)c(Cl)cc2c3c(c(=O)oc12)CCCC3	13	19	12	4	+
Cc1ccc(C=NNC(=O)c2cc(C)oc2C)o1	/	/	/	8	/
C=CCC(C(=O)OC)(C(=O)OC)c1ccc([N+](=O)[O-])cn1	52*	5	6	0	2
COc1cc(OC)c2c(C)cc(=O)oc2c1	-29	21	27	/	+
O=C(NN=CC=Cc1ccccc1)c1cc2c(ccc3ccccc32)o1	/	/	/	0	/
CSc1nc(NCCCO)c2c3c(sc2n1)CN(C)CC3	3	-1	2	-5	176*
Cc1cc(Cl)n2c(nc3ccccc32)c1C#N	18	7	/	/	+
SMILES	DUSP3 inh	GDH-TPI inh	Mtb betalactam	Mtb hypoxia inh	Mtb FBA inh
Cc1cc(=O)oc2cc(NC(=O)C3CCCC3)ccc12	26	13	41	0	155*
O=c1oc2c(CN3CCCCCC3)c(O)ccc2cc1-c1nc2ccccc2[nH]1	-9	/	/	/	/
Cc1ccc(N=Cc2c(O)n(C)c(=O)n(C)c2=O)cc1	35	35*	2	12	-2
Cn1cccc1C=NN1CCN(c2ccccn2)CC1	/	/	/	1	/
COc1ccc(-c2cc(C(=O)NCCc3ccc(S(N)(=O)=O)cc3)c3ccccc3n2)cc1	40	13	6	10	67*
Cc1nc2ccc(NC(=O)c3cccs3)cc2s1	19	2	14	1	0
CCOC1OC(C(=O)N2CCN(Cc3ccccc3)CC2)=CC(c2csc3ccccc23)C1CCCO (configuration not stated)	/	/	/	0	/
O=C(Nc1sccc1C(=O)NCc1ccco1)c1cccnc1	2	32*	61	4	1
CCCCNC(=O)OC1CC2CCCC(=O)N3CCC(C1)C23 (configuration not stated)	/	/	/	-2	/
COc1ccc(C=NNc2nnc(Cc3ccc(OC)c(OC)c3)c(=O)[nH]2)cc1OC	/	/	/	-13	/
Cc1cccc(-c2cc3nc(C)cc(NCCCN(C)C)n3n2)c1	-13	5	9	3	18
Cn1cncc1C#Cc1ccc2c(=O)c3ccccc3oc2c1	/	41*	3	4	3
COc1ccccc1/C=C/C(=O)NCC(=O)NN=C(C)c1ccc(Cl)cc1	/	/	/	3	/
O=C(N/N=C/c1ccc2c(c1)OCO2)c1ccc2c(c1)OCO2	24	16	-7	/	-2
CC1CN(C(C)CO)C(=O)c2cc(NC(=O)Nc3ccc(C(F)(F)F)cc3)ccc2OC1CN(C)S(=O)(=O)c1cccs1 (configuration not stated)	/	/	/	10	/
Cc1ccc(OCC(=O)Nc2ccc(S(=O)(=O)Nc3ccccn3)cc2)c(C)c1	56*	-1	2	6	3
Cn1cccc1-c1cc(C(=O)NN=Cc2ccccc2Cl)[nH]n1	/	/	/	11	/
CC1CC=CC2C1C(=O)N(Cc1ccccc1)C2c1ccc(F)c(C=Cc2ccccc2)c1 (configuration not stated)	/	/	/	0	/
C=C(Cl)COc1ccc2c(CCCC)cc(=O)oc2c1	-29	2	-6	/	24
CCCCOc1ncnc2c1[nH]c1ccc(OCC)cc12	7	9	27	0	8
O=C(CNC(=O)C1COc2ccccc2O1)N/N=C\c1ccccc1Cl (configuration not stated)	56*	8	-2	/	0
COc1cccc(OCc2cc(C=Nn3cncn3)ccc2OC)c1	/	/	/	13	/
COC(=O)Cc1[nH]n(-c2ccccc2)c(=O)c1C=Nc1ccc(C)cc1	-18	40*	41	3	3
S=c1nccc(-c2ccc3c(c2)CCO3)[nH]1	14	49*	81	/	4
O=C(c1ccco1)N1CCCN(C(=O)c2ccco2)CC1	11	15	-6	11	-1
CCc1ccccc1NC1=NCC(=O)N1Cc1ccc(OC)cc1	20	17	-7	/	0
COc1cc(/C=N/NC(=O)c2nc(-c3ccccc3)n(-c3ccccc3)n2)ccc1O	14	30	-3	/	-1
Cc1ccc(NC(=O)c2cc(S(=O)(=O)N3CCCCC3)ccc2N2CCOCC2)cc1S(=O)(=O)N(C)C	/	9	/	26*	1

Screening data as filed in PubChem BioAssay.
